Data taken from PubChem BioAssay (NCATS).
Inconclusive results are not listed. Where a call stands in place of a potency, no number is given. Calls of active or inactive are those of the source. The call rests on the fitted dose curve; in most records, active means well fitted inhibition curve with a large enough effect; inconclusive means small, poorly fitted or top-dose-only effect; inactive means no such curve, though single readings can be large or run the other way.

Assays:
[1] = system: Zika virus NS2B-NS3 protease (unlinked complex); assay: Primary screen GU Rhodamine qHTS for Zika virus inhibitors: Unlinked NS2B-NS3 protease assay (AID 1347159); further: nearly all actives have a fitted effect of over 60% in size; further: potency means the concentration at half of the fitted maximal effect
Method in brief: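 In dose–response format, inhibition of unlinked protease (25 nM) was measured with 1.5 microM bis-peptide Rhodamine110 substrate. Aprotinin served as the intraplate control.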

[2] = system: Zika virus NS2B-NS3 protease (linked construct); assay: Primary screen NINDS Rhodamine qHTS for Zika virus inhibitors (AID 1347160); further: nearly all actives have a fitted effect of over 55% in size
Method in brief: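 Each compound, titrated, sat 15 min with 25 nM linked protease before 1.5 microM Rhodamine110 substrate went in. Fluorescence gain over the next 15 min, in pH 8.0 Tris with Tween 20, gave Hill-fitted curves.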

For `NCC(CNc1nc(Nc2cccc(NC(=O)N3CCCC3)c2)ncc1I)C(=O)c1cccs1` (configuration not stated), which Potency [1] is on record?
The Potency was “inactive”.

And the Potency [2]?
The Potency was “inactive”.

`COc1c(C)cc(NC(=O)c2nn(Cc3ccc(F)cc3)c3c2CN(C(=O)c2ccc[nH]2)C[C@]3(C)C(N)=O)cc1C` was tested. Which Potency [1] did it give?
Its Potency is “inactive”.

What about the Potency [2] of the same compound?
Its Potency is “inactive”.

Which results are given for `Cc1cc(NC(=O)c2cccc(NC(=O)/C=C/CN(C)C)c2)ccc1Nc1nccc(-c2cccnc2)n1`?
Potency [1]: inactive; Potency [2]: inactive

Which results are given for `c1ccc(-c2ccc(CNc3nc(-c4ccccn4)nnc3-c3ccccc3)cc2)cc1`?
Potency [1]: inactive; Potency [2]: inactive

For `C=C1C(=O)O[C@H]2CC(=C)[C@H]3CC[C@@](C)(O)[C@@H]3CC12` (some centres not stated), which Potency [1] is on record?
The Potency was 11.2 µM (active).

What about the Potency [2] of the same compound?
Its Potency is “inactive”.

How did the Potency [1] turn out when `CC(=O)O[C@@H]1[C@@H](OC(C)=O)[C@H](C)O[C@@H](O[C@H]2[C@@H]3C=CO[C@@H](O[C@@H]4O[C@H](CO)[C@@H](O)[C@H](O)[C@H]4O)[C@@H]3[C@@]3(CO)O[C@@H]23)[C@@H]1OC(=O)/C=C/c1ccccc1` was run?
Its Potency is “inactive”.

And the Potency [2]?
Its Potency is “inactive”.

With `O=C(Nc1cccc([N+](=O)[O-])c1)c1cccc(S(=O)(=O)N2CCCCCC2)c1` as the compound, how does the Potency [1] read?
The Potency was “inactive”.

And the Potency [2]?
The Potency was “inactive”.

For `C=C1C(=O)OC2CC(C)C(CCC(C)=O)=CCC12` (configuration not stated), which Potency [1] is on record?
The Potency was “inactive”.

And the Potency [2]?
The Potency was “inactive”.

Which Potency [1] does the source give for `O=C(c1ccccc1)c1c(O)cc(O)cc1O[C@@H]1O[C@H](CO)[C@@H](O)[C@H](O)[C@H]1O` here?
The Potency was “inactive”.

And the Potency [2]?
Its Potency is “inactive”.

`COc1ccc2c(c1)C(C(=O)N(Cc1ccc(N(C)C)cc1)c1ccc(C(C)C)cc1)CCC2` (configuration not stated) was tested. Which Potency [1] did it give?
Its Potency is “inactive”.

And the Potency [2]?
The Potency was “inactive”.

With `CC(C)Oc1ccc(-c2cnc3c(-c4ccnc5ccccc45)cnn3c2)cc1` as the compound, how does the Potency [1] read?
Its Potency is “inactive”.

What about the Potency [2] of the same compound?
The Potency was “inactive”.

For `O=C(O)CCc1nccc2c1[nH]c1ccccc12`, which Potency [1] is on record?
Its Potency is “inactive”.

And the Potency [2]?
The Potency was “inactive”.

Which results are given for `O=C(Nc1ccnc(NC(=O)C2CC2)c1)c1c(Cl)cccc1Cl`?
Potency [1]: inactive; Potency [2]: inactive

How did the Potency [1] turn out when `COc1ccccc1C(=O)Nc1cc2c(cc1N1CCCC1)n(C)c(=O)n2C` was run?
Its Potency is “inactive”.

And the Potency [2]?
The Potency was “inactive”.

`Cc1c(C2=CCN(C(=O)N(C)C(C)C)CC2)nnn1-c1cccnc1F` was tested. Which Potency [1] did it give?
Its Potency is “inactive”.

And the Potency [2]?
The Potency was “inactive”.

Which results are given for `COc1cc(CCc2cc(NC(=O)c3ccc(N4CC(C)NC(C)C4)cc3)n[nH]2)cc(OC)c1` (configuration not stated)?
Potency [1]: inactive; Potency [2]: inactive

With `CC(O)(C(=O)C1CC1(CO)COC1OC(CO)C(O)C(O)C1O)C1C(O)CC2C3CC=C4CC(O)CC(O)C4(C)C3C(O)CC21C` (configuration not stated) as the compound, how does the Potency [1] read?
The Potency was “inactive”.

And the Potency [2]?
Its Potency is “inactive”.

For `C=C(C)C(=O)O[C@H]1[C@H]2C(=C)C(=O)O[C@@H]2C[C@@H](C)[C@@H]2O[C@@H]2C(=O)[C@](C)(O)[C@@H]1OC(=O)C(=C)C`, which Potency [1] is on record?
The Potency was “inactive”.

What about the Potency [2] of the same compound?
Its Potency is “inactive”.

How did the Potency [1] turn out when `COc1cc(C#N)ccc1S(=O)(=O)Nc1ccc2c(c1)cc(C)c(=O)n2C` was run?
Its Potency is “inactive”.

And the Potency [2]?
Its Potency is “inactive”.

What does the source list for `CS(=O)(=O)Nc1ccc2oc3c(OC(F)F)ccc(C(=O)Nc4c(Cl)cncc4Cl)c3c2c1`?
Potency [1]: inactive; Potency [2]: inactive

Which results are given for `O=C(c1c(F)ccc(NS(=O)(=O)N2CC[C@@H](F)C2)c1F)c1c[nH]c2ncc(-c3cnc(C4CC4)nc3)cc12`?
Potency [1]: inactive; Potency [2]: inactive

How did the Potency [1] turn out when `C#CC(=O)N(c1ccc(OC)cc1OC)C(C(=O)NCC(=O)OCC)c1cccs1` (configuration not stated) was run?
Its Potency is “inactive”.

And the Potency [2]?
Its Potency is “inactive”.

With `C=C1C(=O)OC2CC(C)=C(C(C)CCCOC(C)=O)C(OC(=O)CC(C)CC)C12` (configuration not stated) as the compound, how does the Potency [1] read?
The Potency was “inactive”.

And the Potency [2]?
The Potency was “inactive”.

For `CNc1cccc(CCOc2ccc3c(c2)CN(CC(F)(F)F)C(=O)[C@H](CC(=O)O)C3)n1`, which Potency [1] is on record?
Its Potency is “inactive”.

What about the Potency [2] of the same compound?
Its Potency is “inactive”.

What does the source list for `C1=C/COCc2cc(ccc2OCCN2CCCC2)Nc2nccc(n2)-c2cccc(c2)COC/1`?
Potency [1]: inactive; Potency [2]: inactive

For `COc1ccc(C[C@H]2COC(=O)[C@@H]2Cc2ccc(O[C@@H]3O[C@H](CO)[C@@H](O)[C@H](O)[C@H]3O)c(OC)c2)cc1OC`, which Potency [1] is on record?
Its Potency is “inactive”.

And the Potency [2]?
The Potency was “inactive”.

Which results are given for `Nc1nc2c(s1)CCN(Cc1ccc(Cl)cc1)CC2`?
Potency [1]: inactive; Potency [2]: inactive

Which Potency [1] does the source give for `Clc1cccc(COc2cncc(N3CCNCC3)n2)c1` here?
The Potency was “inactive”.

And the Potency [2]?
Its Potency is “inactive”.

Which Potency [1] does the source give for `Cn1ncc(Cl)c1-c1cc(C(=O)NC(CN)Cc2ccc(F)c(F)c2)oc1Cl` (configuration not stated) here?
Its Potency is “inactive”.

And the Potency [2]?
The Potency was “inactive”.

Which Potency [1] does the source give for `COc1ccncc1C(=O)NC(=O)Nc1ccc(-c2ccccc2)c(C(F)(F)F)c1` here?
The Potency was “inactive”.

What about the Potency [2] of the same compound?
Its Potency is “inactive”.

Which Potency [1] does the source give for `CCN(CCNC(=O)Nc1ccccc1Br)c1cccc(C)c1` here?
Its Potency is “inactive”.

What about the Potency [2] of the same compound?
The Potency was “inactive”.

`O=C(Nc1ccccc1Cl)c1cnc2ccc(C3CCNCC3)cn12` was tested. Which Potency [1] did it give?
Its Potency is “inactive”.

And the Potency [2]?
Its Potency is “inactive”.

Which results are given for `CCCc1ccc(OCC(=O)N(Cc2nc(-c3cccnc3)no2)C(C)C)cc1`?
Potency [1]: inactive; Potency [2]: inactive

For `CCOc1cc(C(C)(C)C)ccc1C1=N[C@@](C)(c2ccc(Cl)cc2)[C@@](C)(c2ccc(Cl)cc2)N1C(=O)N1CCN(CC(=O)N2CCOCC2)CC1`, which Potency [1] is on record?
Its Potency is “inactive”.

What about the Potency [2] of the same compound?
Its Potency is “inactive”.

For `O=C(c1ccc(Cl)cc1)N1CCN(c2ccnc3cc(Cl)ccc23)CC1`, which Potency [1] is on record?
The Potency was “inactive”.

What about the Potency [2] of the same compound?
The Potency was “inactive”.

Which Potency [1] does the source give for `COc1cc2nc(N3CCN(C(=O)c4ccco4)C4CCCCC43)nc(N)c2cc1OC` (configuration not stated) here?
The Potency was “inactive”.

And the Potency [2]?
Its Potency is “inactive”.
